Structures can show the parent of a compound that is named as a salt.
Tests used:
Settings in all cases: incubation time: 27 h, anaerobic, 37 °C;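 for the amine columns active = adjusted P below 0.05 in both replicates with a change the same way and a mean fold change under 0.8 or over 1.25; inactive = the rest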
[1] = system: Clostridium sporogenes DSM 1664; assay: growth (OD595) fold change vs plate DMSO controls (fold change (ratio)); higher = more growth
Method in brief: (§1)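 Growth is expressed as the fold change relative to the median of the DMSO control wells on each plate. Cultures in mGAM were grown anaerobically in 96-well plates for 27 h at 37 °C, shaken, and read at 595 nm. Readings were blank-subtracted, corrected for compound background with 20 µM compound solutions in water, and converted to OD with a calibration factor of 5. Fold changes above 1.5 were set to NA, and each value is the mean of 2 biological replicates.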

[2] = system: Escherichia coli IAI1; assay: as above
Method in brief: as §1

[3] = system: Klebsiella aerogenes DSM 30053; assay: as above
Method in brief: as §1

[4] = system: Ruminococcus gnavus DSM 108212; assay: as above
Method in brief: as §1

[5] = system: Klebsiella aerogenes DSM 30053; assay: fold change of Histamine concentration vs plate DMSO controls (fold change (ratio)); higher = more amine produced, active = hit call of the paper (significant change in both replicates, either direction)
Method in brief: (§2)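 Extracts of whole anaerobic mGAM cultures were analysed for amines by LC–triple-quadrupole MS with dynamic MRM and external calibration curves, with drift corrected within batch. Four gut strains were grown at 37 °C for 27 h in 80 µL wells with compounds at 20 µM final, sweeteners at 50 µM final. Each value expresses fold change over plate DMSO controls. The average of 2 biological replicates is shown.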

[6] = system: Clostridium sporogenes DSM 1664; assay: fold change of Tryptamine concentration vs plate DMSO controls (fold change (ratio)); higher = more amine produced, active = hit call of the paper (significant change in both replicates, either direction)
Method in brief: as §2

[7] = system: Ruminococcus gnavus DSM 108212; assay: as above
Method in brief: as §2

[8] = system: Escherichia coli IAI1; assay: fold change of Putrescine concentration vs plate DMSO controls (fold change (ratio)); higher = more amine produced, active = hit call of the paper (significant change in both replicates, either direction)
Method in brief: as §2

[9] = system: Klebsiella aerogenes DSM 30053; assay: as above
Method in brief: as §2

[10] = system: Escherichia coli IAI1; assay: fold change of Cadaverine concentration vs plate DMSO controls (fold change (ratio)); higher = more amine produced, active = hit call of the paper (significant change in both replicates, either direction)
Method in brief: as §2

[11] = system: Klebsiella aerogenes DSM 30053; assay: as above
Method in brief: as §2

[12] = system: Ruminococcus gnavus DSM 108212; assay: fold change of 2-Phenylethylamine concentration vs plate DMSO controls (fold change (ratio)); higher = more amine produced, active = hit call of the paper (significant change in both replicates, either direction)
Method in brief: as §2

| Compound | growth [1] | growth [2] | growth [3] | growth [4] | fold change of Histamine concentration [5] | fold change of Tryptamine concentration [6] | fold change of Tryptamine concentration [7] | fold change of Putrescine concentration [8] | fold change of Putrescine concentration [9] | fold change of Cadaverine concentration [10] | fold change of Cadaverine concentration [11] | fold change of 2-Phenylethylamine concentration [12] |
| --- | --- | --- | --- | --- | --- | --- | --- | --- | --- | --- | --- | --- |
| Cc1c(O)c(=O)n(-c2ccccc2)n1C [Antipyrine, 4-hydroxy] (20 µM) | 1.04 | 1.02 | 1.02 | 0.689 | 0.913 (inactive) | 0.985 (inactive) | 0.987 (inactive) | 1.01 (inactive) | 0.956 (inactive) | 0.973 (inactive) | 1.01 (inactive) | 0.932 (inactive) |
| CC1(C)O[C@@H]2[C@@H](CO[C@@]3(COS(N)(=O)=O)OC(C)(C)O[C@@H]23)O1 [Topiramate] (20 µM) | 0.915 | 0.972 | 0.997 | 1.06 | 1 (inactive) | 0.998 (inactive) | 0.947 (inactive) | 1.01 (inactive) | 0.98 (inactive) | 1.01 (inactive) | 0.989 (inactive) | 0.951 (inactive) |
| CCOc1cc(CC(=O)N[C@@H](CC(C)C)c2ccccc2N2CCCCC2)ccc1C(=O)O [Repaglinide] (20 µM) | 1.11 | 1.2 | 0.993 | 0.81 | 0.982 (inactive) | 1.18 (inactive) | 1.09 (inactive) | 1.14 (inactive) | 0.966 (inactive) | 1.01 (inactive) | 1.03 (inactive) | 1.13 (inactive) |
| CCCOc1ccc2[nH]c(NC(=O)OC)nc2c1 [Oxibendazol] (20 µM) | 0.862 | 0.999 | 0.972 | 0.869 | 1.04 (inactive) | 0.982 (inactive) | 1 (inactive) | 1 (inactive) | 1.02 (inactive) | 1 (inactive) | 0.987 (inactive) | 0.996 (inactive) |
| CCS(=O)(=O)CCn1c([N+](=O)[O-])cnc1C [Tinidazole] (20 µM) | 0 | 0.988 | 0.99 | 0.176 | 0.852 (inactive) | 0.0351 (active) | 0.0414 (active) | 1.01 (inactive) | 0.977 (inactive) | 1.04 (inactive) | 0.993 (inactive) | 0.0315 (active) |
| CN(C)CC/C=C1/c2ccccc2COc2ccc(CC(=O)O)cc21 [Olopatadine hydrochloride] (20 µM) | 1.01 | 0.978 | 1.01 | 0.955 | 1 (inactive) | 0.968 (inactive) | 1.03 (inactive) | 1.01 (inactive) | 1 (inactive) | 0.995 (inactive) | 1 (inactive) | 1.04 (inactive) |
| COc1ccccc1N1CCN(CCCCNC(=O)c2ccc3ccccc3c2)CC1 (20 µM) | 0.826 | 0.976 | 0.969 | 0.893 | 0.972 (inactive) | 1.13 (inactive) | 1.08 (inactive) | 1.04 (inactive) | 0.962 (inactive) | 0.795 (inactive) | 1.02 (inactive) | 1.3 (inactive) |
| CCc1ccc(CCOc2ccc(CC3SC(=O)NC3=O)cc2)nc1 (stereo not drawn) [Pioglitazone] (20 µM) | 1.3 | 0.963 | 0.988 | 0.816 | 1 (inactive) | 0.918 (inactive) | 0.977 (inactive) | 1.02 (inactive) | 1.01 (inactive) | 0.968 (inactive) | 0.998 (inactive) | 0.904 (inactive) |
| CC(Oc1c(Cl)cccc1Cl)C1=NCCN1 (stereo not drawn) [Lofexidine] (20 µM) | 1.07 | 1.09 | 1.06 | 1.04 | 0.922 (inactive) | 0.975 (inactive) | 1.03 (inactive) | 1.04 (inactive) | 0.993 (inactive) | 1.01 (inactive) | 1.01 (inactive) | 1.01 (inactive) |
| CN(C/C=C/C#CC(C)(C)C)Cc1cccc2ccccc12 [Terbinafine] (20 µM) | 1.03 | 1.2 | 0.972 | 0.896 | 1.07 (inactive) | 1.01 (inactive) | 0.97 (inactive) | 1.21 (inactive) | 1.01 (inactive) | 0.987 (inactive) | 0.989 (inactive) | 1.02 (inactive) |
| CCCOc1ccc(C(=O)OCCN(CC)CC)cc1N [Proparacaine hydrochloride] (20 µM) | 1.19 | 1.08 | 1.14 | 1.03 | 0.892 (inactive) | 1.09 (inactive) | 1.08 (inactive) | 1.13 (inactive) | 0.98 (inactive) | 0.971 (inactive) | 1.04 (inactive) | 1.14 (inactive) |
| CCc1cccc2c3c([nH]c12)C(CC)(CC(=O)O)OCC3 (stereo not drawn) [Etodolac] (20 µM) | 1.08 | 1.03 | 1.1 | 1.06 | 1.06 (inactive) | 0.981 (inactive) | 1.06 (inactive) | 0.968 (inactive) | 0.949 (inactive) | 0.975 (inactive) | 0.991 (inactive) | 1.12 (inactive) |
| C[N+](C)(C)CCCCCC[N+](C)(C)C [Hexamethonium dibromide dihydrate] (20 µM) | 0.959 | 0.998 | 1 | 0.892 | 1.02 (inactive) | 1.02 (inactive) | 1.03 (inactive) | 1.04 (inactive) | 0.982 (inactive) | 0.984 (inactive) | 1 (inactive) | 1.01 (inactive) |
| CC(COc1ccccc1)NC(C)C(O)c1ccc(O)cc1 (stereo not drawn) [Isoxsuprine hydrochloride] (20 µM) | 1.07 | 1 | 1 | 1.01 | 0.819 (inactive) | 1.05 (inactive) | 0.977 (inactive) | 1.05 (inactive) | 1 (inactive) | 0.927 (inactive) | 1.03 (inactive) | 0.966 (inactive) |
| CN1CCN(C2=Nc3cc(Cl)ccc3Nc3ccccc32)CC1 [Clozapine] (20 µM) | 1.01 | 0.997 | 0.984 | 0.688 | 1.01 (inactive) | 1.02 (inactive) | 0.947 (inactive) | 1.02 (inactive) | 0.989 (inactive) | 0.889 (inactive) | 1 (inactive) | 0.92 (inactive) |
| CC(C)[C@H]1CC[C@H](C(=O)N[C@H](Cc2ccccc2)C(=O)O)CC1 [Nateglinide] (20 µM) | 1.11 | 1.22 | 1.02 | 0.903 | 1.01 (inactive) | 0.94 (inactive) | 1.02 (inactive) | 1.2 (inactive) | 1 (inactive) | 0.984 (inactive) | 1 (inactive) | 1.05 (inactive) |
| CN(C(=O)C(Cl)Cl)c1ccc(OC(=O)c2ccco2)cc1 [Diloxanide furoate] (20 µM) | 1.1 | 0.998 | 1.01 | 0.993 | 1 (inactive) | 0.918 (inactive) | 0.915 (inactive) | 1.02 (inactive) | 1 (inactive) | 0.973 (inactive) | 0.997 (inactive) | 0.979 (inactive) |
| Nc1ccc(S(=O)(=O)Nc2nccs2)cc1 [Sulfathiazole] (20 µM) | 0.969 | 0.979 | 1.03 | 0.853 | 1 (inactive) | 0.968 (inactive) | 1.03 (inactive) | 0.955 (inactive) | 1.02 (inactive) | 1.03 (inactive) | 1.01 (inactive) | 1.03 (inactive) |
| CCN[C@H]1C[C@H](C)S(=O)(=O)c2sc(S(N)(=O)=O)cc21 [Dorzolamide hydrochloride] (20 µM) | 1.23 | 1.05 | 1.02 | 1.15 | 0.991 (inactive) | 0.996 (inactive) | 0.977 (inactive) | 1.06 (inactive) | 0.977 (inactive) | 0.965 (inactive) | 0.993 (inactive) | 0.992 (inactive) |
| COc1ccc(CC2c3cc(OC)c(OC)cc3CC[N+]2(C)CCC(=O)OCCCCCOC(=O)CC[N+]2(C)CCc3cc(OC)c(OC)cc3C2Cc2ccc(OC)c(OC)c2)cc1OC (stereo not drawn) [Atracurium besylate] (20 µM) | 0.945 | 1.13 | 0.964 | 1.13 | 1.01 (inactive) | 1.15 (inactive) | 1.1 (inactive) | 1.09 (inactive) | 0.953 (inactive) | 1 (inactive) | 1.03 (inactive) | 1.05 (inactive) |
| CN1[C@@H]2CC[C@H]1C[C@@H](OC(c1ccccc1)c1ccccc1)C2 [Benztropine mesylate] (20 µM) | 1.11 | 0.99 | 0.975 | 1 | 1.09 (inactive) | 1.03 (inactive) | 0.964 (inactive) | 1.03 (inactive) | 1.03 (inactive) | 1.05 (inactive) | 0.995 (inactive) | 1 (inactive) |
| COc1ccc(C[C@@H]2c3cc(OC)c(OC)cc3CC[N@+]2(C)CCC(=O)OCCCCCOC(=O)CC[N@@+]2(C)CCc3cc(OC)c(OC)cc3[C@H]2Cc2ccc(OC)c(OC)c2)cc1OC [Cisatracurium besylate] (20 µM) | 1.4 | 1.01 | 1.05 | 1.01 | 0.758 (inactive) | 1.05 (inactive) | 1.03 (inactive) | 0.918 (inactive) | 0.929 (inactive) | 0.944 (inactive) | 1.07 (inactive) | 1.01 (inactive) |
| CC(=O)Nc1c(I)c(C(=O)N[C@H]2C(O)O[C@H](CO)[C@@H](O)[C@@H]2O)c(I)c(N(C)C(C)=O)c1I (stereo partly drawn) [Metrizamide] (20 µM) | 1.03 | 1.22 | 1.04 | 0.799 | 0.994 (inactive) | 1.05 (inactive) | 1.06 (inactive) | 1.22 (inactive) | 0.994 (inactive) | 0.971 (inactive) | 1 (inactive) | 1.08 (inactive) |
| C[C@H](O)C(=O)Nc1c(I)c(C(=O)NC(CO)CO)c(I)c(C(=O)NC(CO)CO)c1I [Iopamidol] (20 µM) | 1.2 | 1.02 | 1.05 | 1.25 | 1.04 (inactive) | 1.03 (inactive) | 1.07 (inactive) | 0.979 (inactive) | 0.995 (inactive) | 0.999 (inactive) | 1.01 (inactive) | 1.05 (inactive) |

Reference: the supplement of paper PMC12494721
